# Data published in PubChem BioAssay (Tox21).
# Where “and” joins values, the source holds several entries; their conditions need not be identical. Equal values may be shown once. Records with an inconclusive call do not appear. Entries that show only a call come without a potency. Where a structure was tested more than once in an assay, its records may differ in their call. Calls of active or inactive are those of the source. Unless noted, the call rests on the fitted dose curve; in most records, active means well fitted curve in the direction sought with a large enough effect in the repeat runs; inconclusive means weak or mixed curves; inactive means no such curve, though single readings can be large; an effect the other way counts as inactive or inconclusive.
# What was measured:
# [1] = qHTS assay for small molecule agonists of the p53 signaling pathway (AID 651631; calls by dose curve; further: nearly all actives have a fitted effect of over 15% in size)
# Method in brief: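 Quantitative high-throughput format: 4,000 p53RE-bla HCT-116 cells/well, 5 h pre-incubation, 16 h compound exposure at 37 °C, 2 h room-temperature substrate step, fluorescence intensity measured.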
# [2] = qHTS assay for small molecule agonists of the p53 signaling pathway - cell viability (AID 651633; calls by dose curve; further: nearly all actives have a fitted effect of over 30% in size; further: potency means the concentration at half of the fitted maximal effect)
# Method in brief: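 Viability counter-read: CellTiter-Glo luminescence (30 min, room temperature) in the same p53RE-bla plates. These plates had been exposed to compounds for 16 h at 37 C.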
# [3] = qHTS assay for small molecules that induce genotoxicity in human embryonic kidney cells expressing luciferase-tagged ATAD5 - cell viability (AID 651634; calls by dose curve; further: nearly all actives have a fitted effect of over 25% in size; further: potency means the concentration at half of the fitted maximal effect)
# Method in brief: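 After 15.5 hr incubation with compound at 37C, 5% CO2, HEK293T ATAD5-luciferase cells received CellTiter-Fluor reagent; fluorescence intensity was quantified following 30 min at 37C.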
# [4] = qHTS assay for small molecule disruptors of the mitochondrial membrane potential - cell viability (AID 720634; calls by dose curve; further: nearly all actives have a fitted effect of over 20% in size; further: potency means the concentration at half of the fitted maximal effect)
# Method in brief: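 ATP-based luminescent viability readout (CellTiter-Glo, 30 min, room temperature) in HepG2 cells multiplexed with the m-MPI membrane potential dye; compound exposure lasted 1 hr at 37 C.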
# [5] = qHTS assay to test for compound auto fluorescence at 590 nm (red) in HepG2 cells (AID 720674); further: potency means the concentration at half of the fitted maximal effect
# Method in brief: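 1 hr compound incubation on HepG2 cells, 37 C, 5% CO2; plate read ex 540 nm / em 590 nm; intensities reported as Rose Bengal sodium equivalents.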
# [6] = qHTS assay to test for compound auto fluorescence at 535 nm (green) in HepG2 cells (AID 720675); further: potency means the concentration at half of the fitted maximal effect
# [7] = qHTS assay to test for compound auto fluorescence at 460 nm (blue) in HEK293 cells (AID 720678)
# Method in brief: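 Blue read-out at excitation 405 nm and emission 460 nm follows overnight compound exposure of HEK293 cells at 37C in 5% CO2. Activity is given as auto fluorescence equivalency to triamterene.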
# [8] = qHTS assay to test for compound auto fluorescence at 535 nm (green) in HEK293 cells (AID 720680); further: potency means the concentration at half of the fitted maximal effect
# [9] = qHTS assay to test for compound auto fluorescence at 460 nm (blue) in HEK293 cell free culture (AID 720681)
# Method in brief: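 Blue fluorescence (Ex 405/Em 460 nm, triamterene-equivalent) was read immediately after pin transfer of compound or DMSO into medium (DMEM, 10% FBS) without cells.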
# [10] = qHTS assay to test for compound auto fluorescence at 535 nm (green) in HEK293 cell free culture (AID 720682); further: potency means the concentration at half of the fitted maximal effect
# Method in brief: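 Measurement is a direct plate read of green fluorescence (485 nm in, 535 nm out) after compound addition to serum-supplemented DMEM lacking cells, with fluorescein used to express intensities.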
# [11] = qHTS assay to test for compound auto fluorescence at 590 nm (red) in HEK293 cell free culture (AID 720683); further: potency means the concentration at half of the fitted maximal effect
# Method in brief: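 Red-channel autofluorescence of compounds in culture medium (DMEM, 10% FBS), no cells, measured at 540/590 nm. Rose Bengal sodium is the reference fluorophore for equivalence.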
# [12] = qHTS assay to test for compound auto fluorescence at 590 nm (red) in HepG2 cell free culture (AID 720684); further: potency means the concentration at half of the fitted maximal effect
# Method in brief: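 No cells present: MEM + 10% FBS only. Compound pinned in, red label read (540/590 nm). Activity = fluorescence equivalent to Rose Bengal sodium.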
# [13] = qHTS assay to test for compound auto fluorescence at 460 nm (blue) in HepG2 cell free culture (AID 720685)
# Method in brief: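 Cell-free plates of MEM plus 10% FBS received 23 nL compound or DMSO vehicle; blue-channel (405/460 nm) intensity scored against triamterene as reference fluorophore.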
# [14] = qHTS assay to test for compound auto fluorescence at 535 nm (green) in HepG2 cell free culture (AID 720686); further: potency means the concentration at half of the fitted maximal effect
# [15] = qHTS assay to test for compound auto fluorescence at 460 nm (blue) in HepG2 cells (AID 720687)
# Method in brief: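 Blue-channel autofluorescence (Ex/Em 405/460 nm, triamterene-equivalent) was measured after 1 hr compound exposure at 37 C, 5% CO2. Cells were HepG2, plated overnight at 37 C in MEM plus 10% FBS.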
# [16] = target: Glucocorticoid receptor (Homo sapiens) (UniProt P04150); experiment: qHTS assay to identify small molecule agonists of the glucocorticoid receptor (GR) signaling pathway (AID 720691; active means well fitted activation curve with a large enough effect in the signal ratio in the repeat runs, not every such curve was filed as active; the % refers to the signal ratio; further: potency means the concentration at half of the fitted maximal effect)
# Method in brief: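 Cells: GR-bla HeLa, endogenous GR with stably integrated GRE-beta-lactamase reporter. Treatment 18 h, 37 C, compounds delivered in DMSO. Detection via LiveBLAzer B/G FRET substrate, 2 h RT, fluorescence intensity.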
# [17] = target: Glucocorticoid receptor (Homo sapiens) (UniProt P04150); experiment: qHTS assay to identify small molecule antagonists of the glucocorticoid receptor (GR) signaling pathway (AID 720692; active means well fitted inhibition curve with a large enough effect in the signal ratio in the repeat runs, not every such curve was filed as active; the % refers to the signal ratio)
# Method in brief: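 Quantitative HTS in antagonist format: HeLa cells expressing endogenous GR and a stably integrated GRE-bla reporter, stimulated with 5 nM dexamethasone (final) alongside test compounds for 18 h.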
# [18] = qHTS assay for small molecule disruptors of the mitochondrial membrane potential (AID 720635); further: potency means the concentration at half of the fitted maximal effect
# Method in brief: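 Mitochondrial membrane potential tracked with Mito-MPS dye, red aggregates (ex 540/em 590 nm) against green monomers (ex 490/em 535 nm). Compound treatment 1 hr at 37C, dye 30 min in HepG2.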
# [19] = qHTS assay to test for compound auto fluorescence at 590 nm (red) in HEK293 cells (AID 720679)
# Method in brief: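 Red channel, Ex/Em 540/590nm; signal expressed as equivalency to Rose Bengal sodium. HEK293, 2,000 cells/well, 10% dialyzed FBS; 23 nL compound pinned after 4-5 hr attachment; overnight 37C/5% CO2 before reading.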
# [20] = qHTS assay for small molecules that induce genotoxicity in human embryonic kidney cells expressing luciferase-tagged ATAD5 (AID 651632); further: nearly all actives have a fitted effect of over 15% in size; further: potency means the concentration at half of the fitted maximal effect
# Method in brief: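 Quantitative HTS in HEK293T expressing luciferase-tagged ATAD5, whose levels rise upon DNA damage. Exposure ran 16 hr at 37C and 5% CO2, with luminescence read 30 min after Amplite addition at room temperature.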
# Tags describe the fitted curve by direction and shape or compound fluorescence and quenching.
# Chain of Glucocorticoid receptor (Homo sapiens) (P04150 whole entry, looked up): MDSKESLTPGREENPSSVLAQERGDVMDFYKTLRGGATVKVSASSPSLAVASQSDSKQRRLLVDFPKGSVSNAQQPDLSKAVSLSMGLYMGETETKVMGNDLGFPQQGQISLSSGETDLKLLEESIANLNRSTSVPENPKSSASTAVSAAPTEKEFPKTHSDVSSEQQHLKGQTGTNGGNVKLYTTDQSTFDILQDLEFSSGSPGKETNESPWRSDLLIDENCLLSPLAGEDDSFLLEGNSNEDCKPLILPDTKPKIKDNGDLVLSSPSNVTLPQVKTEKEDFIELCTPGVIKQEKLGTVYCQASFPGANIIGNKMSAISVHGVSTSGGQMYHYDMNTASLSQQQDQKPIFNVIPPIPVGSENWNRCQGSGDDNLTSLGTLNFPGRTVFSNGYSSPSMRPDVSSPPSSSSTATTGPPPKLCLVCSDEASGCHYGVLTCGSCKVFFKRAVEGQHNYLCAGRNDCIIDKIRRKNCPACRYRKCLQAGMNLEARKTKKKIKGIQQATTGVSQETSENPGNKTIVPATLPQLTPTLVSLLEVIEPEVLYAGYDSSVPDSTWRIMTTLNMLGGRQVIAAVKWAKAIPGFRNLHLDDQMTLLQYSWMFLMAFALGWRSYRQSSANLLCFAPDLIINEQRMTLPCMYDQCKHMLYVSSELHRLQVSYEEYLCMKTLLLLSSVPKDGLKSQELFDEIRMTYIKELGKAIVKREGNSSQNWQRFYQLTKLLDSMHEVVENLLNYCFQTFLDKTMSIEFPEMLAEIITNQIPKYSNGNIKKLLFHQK
Structure (SMILES),Potency [1],Potency [2],Potency [3],Potency [4],Potency [5],Potency [6],Potency [7],Potency [8],Potency [9],Potency [10],Potency [11],Potency [12],Potency [13],Potency [14],Potency [15],Potency [16],Potency [17],Potency [18],Potency [19],Potency [20]
O=C1c2c(O)cccc2Cc2cccc(O)c21,inactive,inactive,inactive,inactive,inactive,inactive,inactive,inactive,inactive,inactive,inactive,inactive,inactive,inactive,inactive,inactive,inactive,–,–,–
Cn1c(=O)c2c(ncn2C)n(C)c1=O,inactive,inactive,–,inactive,inactive,inactive,–,inactive,inactive,inactive,inactive,inactive,inactive,inactive,inactive,inactive,inactive,inactive,inactive,–
CN(C)C(=O)Nc1ccc(Cl)c(Cl)c1,inactive,inactive,inactive,inactive,inactive,inactive,–,inactive,inactive,inactive,inactive,inactive,inactive,inactive,inactive,inactive,inactive,29.8 µM (active),inactive,–
O=C(Nc1ncc([N+](=O)[O-])s1)c1cccs1,–,–,26.6 µM (active),15 µM (active),inactive,inactive,inactive,inactive,inactive,inactive,inactive,inactive,inactive,inactive,inactive,inactive,–,0.668 µM (active),–,3.76 µM (active)
CC(=O)Nc1c(I)c(NC(C)=O)c(I)c(C(=O)O)c1I,–,inactive,inactive,inactive,inactive,inactive,–,inactive,inactive,inactive,inactive,inactive,inactive,inactive,inactive,inactive,inactive,inactive,–,inactive
CCN(Cc1c(F)cccc1Cl)c1c([N+](=O)[O-])cc(C(F)(F)F)cc1[N+](=O)[O-],–,–,inactive,inactive,inactive,inactive,inactive,inactive,inactive,inactive,inactive,inactive,inactive,inactive,inactive,–,–,54.5 µM (active),inactive,inactive
C=CCc1ccc(O)c(OC)c1,inactive,inactive,inactive,inactive,inactive,inactive,inactive,inactive,inactive,inactive,inactive,inactive,inactive,inactive,inactive,–,–,–,inactive,–
CN1CCC[C@H]1c1cccnc1,–,–,inactive,inactive,inactive,inactive,–,inactive,inactive,inactive,inactive,inactive,inactive,inactive,inactive,–,–,inactive,inactive,inactive
CS(=O)(=O)OCCCCOS(C)(=O)=O,inactive,inactive,inactive,inactive,inactive,inactive,–,inactive,inactive,inactive,inactive,inactive,inactive,inactive,inactive,–,–,inactive,inactive,–
NC1CCCCC1,–,inactive,inactive,inactive,inactive,inactive,–,inactive,inactive,inactive,inactive,inactive,inactive,inactive,inactive,–,–,inactive,inactive,inactive
Nc1ccc(S(N)(=O)=O)cc1,inactive,inactive,inactive,inactive,inactive,inactive,–,inactive,inactive,inactive,inactive,inactive,inactive,inactive,inactive,inactive,inactive,inactive,–,–
CN(C)C(=S)SC(=S)N(C)C,inactive,inactive and 243 nM (active),–,inactive,inactive,inactive,–,inactive,inactive,inactive,inactive,inactive,inactive,inactive,inactive,0.448 µM (active),–,2.98 µM (active) and 28 µM (active) and 61.1 µM (active),–,–
C=C1CC[C@H](O)C/C1=C\C=C1/CCC[C@]2(C)[C@@H]([C@H](C)CCCC(C)C)CC[C@@H]12,–,26.6 µM (active) and 60.6 µM (active),–,inactive,inactive,inactive,–,inactive,inactive,inactive,inactive,inactive,inactive,inactive,inactive,inactive,–,inactive,inactive,inactive
CNNCc1ccc(C(=O)NC(C)C)cc1,inactive,inactive,inactive,–,inactive,inactive,inactive,inactive,inactive,inactive,inactive,inactive,inactive,inactive,inactive,inactive,inactive,–,inactive,–
O=C1OC2(c3ccccc31)c1cc(Br)c(O)c(Br)c1Oc1c2cc(Br)c(O)c1Br,–,inactive,21.1 µM (active) and 1.56 µM (active) and 19.9 µM (active),inactive,3.16 µM (active) and 2.51 µM (active),12.6 µM (active) and 4.47 µM (active) and 17.8 µM (active),inactive,11.2 µM [fluorescent] (active) and 28.2 µM [fluorescent] (active),inactive,11.2 µM [fluorescent] (active) and 17.8 µM [fluorescent] (active),4.47 µM [fluorescent] (active) and 3.55 µM [fluorescent] (active),3.16 µM [fluorescent] (active) and 2.82 µM [fluorescent] (active) and 2.51 µM [fluorescent] (active),inactive,10 µM [fluorescent] (active) and 20 µM [fluorescent] (active),inactive,–,–,–,–,–
